Test results taken from PubChem BioAssay (Tox21).
Records with an inconclusive call do not appear. Active and inactive are the calls of the source. Unless noted, the call rests on the fitted dose curve; in most records, active means well fitted curve in the direction sought with a large enough effect in the repeat runs; inconclusive means weak or mixed curves; inactive means no such curve, though single readings can be large; an effect the other way counts as inactive or inconclusive.

Tests used:
[1] = qHTS assay to identify small molecule agonists of the estrogen receptor alpha (ER-alpha) signaling pathway in the presence of an antagonist - cell viability counter screen (AID 1259386);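 further: cells exposed to compounds for 22 h at 37 °C before the viability read; nearly all actives have a fitted effect of over 30% in size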; further: potency means the concentration at half of the fitted maximal effect
How it was run: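 Steps: 5-day stripped-FBS culture; seed and incubate 24hr; add ICI-182,780 (10.0nM final); pin 15-point compound titration; incubate 22hr at 37C; add CellTiter-Fluor at 21hr; read fluorescence.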

[2] = molecular target: Progesterone receptor (Homo sapiens) (UniProt P06401); test: qHTS assay to identify small molecule antagonists of the progesterone receptor (PR) signaling pathway (AID 1346795; active means well fitted inhibition curve with a large enough effect in the signal ratio in the repeat runs, not every such curve was filed as active; the % refers to the signal ratio)
Chain of Progesterone receptor (Homo sapiens) (P06401 whole entry, looked up): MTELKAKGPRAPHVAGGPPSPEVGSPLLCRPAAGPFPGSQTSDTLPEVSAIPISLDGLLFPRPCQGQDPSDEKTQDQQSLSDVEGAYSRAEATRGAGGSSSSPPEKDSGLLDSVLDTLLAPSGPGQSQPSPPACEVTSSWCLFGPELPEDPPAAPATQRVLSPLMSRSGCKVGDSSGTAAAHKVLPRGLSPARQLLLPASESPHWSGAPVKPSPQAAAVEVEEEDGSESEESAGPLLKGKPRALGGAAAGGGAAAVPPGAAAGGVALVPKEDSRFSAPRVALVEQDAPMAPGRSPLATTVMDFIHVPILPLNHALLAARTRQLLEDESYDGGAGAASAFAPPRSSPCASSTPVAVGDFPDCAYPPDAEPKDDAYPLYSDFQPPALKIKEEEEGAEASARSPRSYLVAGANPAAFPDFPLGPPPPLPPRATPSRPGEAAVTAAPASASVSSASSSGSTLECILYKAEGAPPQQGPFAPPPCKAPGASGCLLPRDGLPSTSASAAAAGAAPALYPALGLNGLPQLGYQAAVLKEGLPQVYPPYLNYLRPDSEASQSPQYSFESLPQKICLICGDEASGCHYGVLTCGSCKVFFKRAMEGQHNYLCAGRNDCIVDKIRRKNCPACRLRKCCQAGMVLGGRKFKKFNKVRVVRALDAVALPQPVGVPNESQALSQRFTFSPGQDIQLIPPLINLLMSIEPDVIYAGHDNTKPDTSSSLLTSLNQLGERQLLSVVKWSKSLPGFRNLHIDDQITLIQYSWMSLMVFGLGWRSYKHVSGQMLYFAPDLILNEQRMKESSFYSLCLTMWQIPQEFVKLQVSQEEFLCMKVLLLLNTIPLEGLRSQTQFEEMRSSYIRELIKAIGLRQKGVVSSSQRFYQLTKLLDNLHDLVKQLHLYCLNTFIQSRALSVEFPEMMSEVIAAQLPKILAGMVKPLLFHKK
How it was run: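 Beta-lactamase reporter, HEK293T PR-UAS-bla line; 2% charcoal-stripped FBS; 6 hr pre-incubation, 37C/5% CO2. Compound + R5020 1 nM final, 16 hr. LiveBLAzer B/G FRET substrate, 2 hr RT; fluorescence intensity read.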

[3] = qHTS assay to identify small molecule antagonists of the progesterone receptor (PR) signaling pathway - cell viability counter screen (AID 1346798); further: nearly all actives have a fitted effect of over 50% in size; further: potency means the concentration at half of the fitted maximal effect
How it was run: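 Luminescence readout (CellTiter-Glo, 30 min, RT) of viability in PR-UAS-bla HEK293T cells exposed to compound and R5020 agonist for 16 hr at 37C, 5% CO2; run in the same wells as the beta-lactamase reporter read.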

[4] = qHTS assay to identify small molecule agonists of the progesterone receptor (PR) signaling pathway - cell viability counter screen (AID 1346799; calls by dose curve; further: nearly all actives have a fitted effect of over 45% in size; further: potency means the concentration at half of the fitted maximal effect)
How it was run: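 HEK293T PR-UAS-bla, 3,000 cells/well, 2% charcoal-stripped FBS; 6 h settle, compound 16 h at 37C/5% CO2; LiveBLAzer 2 h RT, then CellTiter-Glo 30 min RT, luminescence read.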

[5] = qHTS assay to identify small molecule antagonists of the TGF-beta/Smad signaling pathway - cell viability counter screen (AID 1346824); further: nearly all actives have a fitted effect of over 50% in size; further: potency means the concentration at half of the fitted maximal effect
How it was run: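 SBE-bla HEK 293T cells, incubated overnight, then compound plus 0.25 ng/mL TGF-beta1 (stock added) for 5 hr at 37 C. Viability was read in the same wells by CellTiter-Glo luminescence after 30 min at room temperature.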

[6] = qHTS assay to identify small molecule agonists of the TGF-beta/Smad signaling pathway - cell viability counter screen (AID 1346829); further: nearly all actives have a fitted effect of over 45% in size; further: potency means the concentration at half of the fitted maximal effect
How it was run: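 After overnight seating at 37 C and 5% CO2, reporter cells got compounds for 5 hr and FRET substrate for 2 hr; cell viability then came from CellTiter-Glo luminescence.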

[7] = qHTS assay to identify small molecule agonists of the TGF-beta/Smad signaling pathway (AID 1346859; active means well fitted activation curve with a large enough effect in the signal ratio in the repeat runs, not every such curve was filed as active; the % refers to the signal ratio; further: series mostly up to about 77 µM)
How it was run: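 Read-out: fluorescence at 460 and 530 nm (405 nm excitation) after a 2 hr room-temperature incubation with beta-lactamase FRET substrate. SBE-bla HEK 293T cells had been treated with test compounds for 5 hr at 37 C.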

[8] = Human pregnane X receptor (PXR) small molecule agonists, qHTS cell viability counter screen (AID 1346977); further: nearly all actives have a fitted effect of over 50% in size; further: potency means the concentration at half of the fitted maximal effect
How it was run: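 Fluorescence read-out (CellTiter-Fluor) of viability in PXR-Luc HepG2 cells, multiplexed with the luciferase agonist read. Compounds in DMSO added after 5hr plating; 24hr total exposure at 37C, 5% CO2.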

[9] = Caspase-3/7 induction in HepG2 cells by small molecules, qHTS assay (AID 1346978); further: nearly all actives have a fitted effect of over 15% in size
How it was run: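 Wild-type HepG2 cells, 2,000/well, settled 5 hr at 37 C and 5% CO2, then compound-treated for 17 hr; caspase-3/7 activity read by luminescent Caspase-Glo 3/7 after 30 min at room temperature.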

[10] = Caspase-3/7 induction in CHO-K1 cells by small molecules, qHTS cell viability counter screen (AID 1346979); further: nearly all actives have a fitted effect of over 35% in size; further: potency means the concentration at half of the fitted maximal effect
How it was run: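 CHO-K1 wt, 1,500 cells/well; 5hr pre-incubation 37C/5% CO2; compound pin transfer (DMSO); 16hr exposure; CellTiter-Fluor added, 1hr, fluorescence read.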

[11] = Caspase-3/7 induction in CHO-K1 cells by small molecules, qHTS assay (AID 1346980); further: nearly all actives have a fitted effect of over 15% in size
How it was run: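 Wild-type CHO-K1 cells exposed to compounds for 17hr at 37 C, 5% CO2. Caspase-3/7 activity then measured by Caspase-Glo 3/7 luminescence after 30min at room temperature.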

[12] = Caspase-3/7 induction in HepG2 cells by small molecules, qHTS cell viability counter screen (AID 1346981); further: nearly all actives have a fitted effect of over 30% in size; further: potency means the concentration at half of the fitted maximal effect
How it was run: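 The parent HepG2 line is plated at 2,000 cells per well and rested 5 hr before compound pinning from DMSO stocks. Following a 16-hr treatment at 37 C, a fluorogenic live-cell substrate (CellTiter-Fluor) reports viability after 1 hr.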

[13] = molecular target: Nuclear receptor subfamily 1 group I member 2 (Homo sapiens) (UniProt O75469); test: Human pregnane X receptor (PXR) small molecule agonists, qHTS assay (AID 1346982); further: nearly all actives have a fitted effect of over 35% in size; further: potency means the concentration at half of the fitted maximal effect
Chain of Nuclear receptor subfamily 1 group I member 2 (Homo sapiens) (O75469 whole entry, looked up): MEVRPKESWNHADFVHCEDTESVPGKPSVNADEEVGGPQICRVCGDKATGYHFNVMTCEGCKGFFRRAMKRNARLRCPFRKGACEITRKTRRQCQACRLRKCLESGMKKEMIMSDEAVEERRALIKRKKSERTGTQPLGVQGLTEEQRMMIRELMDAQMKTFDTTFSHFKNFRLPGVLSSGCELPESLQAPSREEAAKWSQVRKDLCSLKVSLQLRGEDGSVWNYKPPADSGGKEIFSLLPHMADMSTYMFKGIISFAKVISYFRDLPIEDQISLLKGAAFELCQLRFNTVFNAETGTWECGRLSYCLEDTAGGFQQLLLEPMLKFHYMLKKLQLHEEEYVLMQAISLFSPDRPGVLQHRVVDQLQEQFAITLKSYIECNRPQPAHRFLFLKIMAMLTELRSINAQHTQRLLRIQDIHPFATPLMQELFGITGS
How it was run: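 After plating in 5% charcoal-stripped FBS and a 5 hr rest, PXR-Luc HepG2 cells received compounds in DMSO. Following 24 hr at 37 C, ONE-Glo was added and light output read.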

[14] = molecular target: Acetylcholinesterase (Homo sapiens) (UniProt P22303); test: Acetylcholinesterase (AChE) small molecule antagonists: colormetric cell-based qHTS assay (AID 1347395; calls by dose curve; further: nearly all actives have a fitted effect of over 30% in size)
Chain of Acetylcholinesterase (Homo sapiens) (P22303 whole entry, looked up): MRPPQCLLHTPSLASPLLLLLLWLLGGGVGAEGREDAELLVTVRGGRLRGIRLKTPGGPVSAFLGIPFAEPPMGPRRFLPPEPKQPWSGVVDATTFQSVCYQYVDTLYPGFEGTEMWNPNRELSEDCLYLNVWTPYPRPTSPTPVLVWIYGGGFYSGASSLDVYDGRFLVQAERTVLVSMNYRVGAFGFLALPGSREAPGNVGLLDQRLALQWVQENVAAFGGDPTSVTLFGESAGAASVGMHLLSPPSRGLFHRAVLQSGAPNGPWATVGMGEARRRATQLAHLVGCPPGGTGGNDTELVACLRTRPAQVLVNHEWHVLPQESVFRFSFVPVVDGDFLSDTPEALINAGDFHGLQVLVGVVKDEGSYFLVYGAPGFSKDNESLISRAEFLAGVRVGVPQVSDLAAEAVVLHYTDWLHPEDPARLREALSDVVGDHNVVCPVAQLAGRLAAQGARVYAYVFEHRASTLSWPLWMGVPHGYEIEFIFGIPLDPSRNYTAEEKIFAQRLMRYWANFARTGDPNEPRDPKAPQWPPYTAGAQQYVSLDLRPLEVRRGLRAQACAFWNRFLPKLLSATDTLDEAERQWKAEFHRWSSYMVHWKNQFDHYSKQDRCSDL
How it was run: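 SH-SY5Y cells; cpd 30 min 37 C; + DTNB/acetylthiocholine, 90 min 37 C; colorimetric thiocholine read; qHTS.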

[15] = molecular target: Progesterone receptor (Homo sapiens) (UniProt P06401); test: qHTS assay to identify small molecule agonists of the progesterone receptor (PR) signaling pathway (AID 1346784; calls by dose curve; further: nearly all actives have a fitted effect of over 30% in size; further: potency means the concentration at half of the fitted maximal effect)
How it was run: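 HEK 293T PR-UAS-bla reporter cells, 2% charcoal-stripped FBS; 6 hr settle at 37C/5% CO2, compound (DMSO) 16 hr, LiveBLAzer B/G FRET substrate 2 hr RT, fluorescence intensity read.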

[16] = molecular target: Thyrotropin-releasing hormone receptor (Homo sapiens) (UniProt P34981); test: qHTS assay to identify small molecule antagonists of the thyrotropin-releasing hormone receptor (TRHR) signaling pathway (AID 1346877; active means well fitted inhibition curve with a large enough effect in the repeat runs, not every such curve was filed as active; further: series mostly up to about 51 µM)
Chain of Thyrotropin-releasing hormone receptor (Homo sapiens) (P34981 whole entry, looked up): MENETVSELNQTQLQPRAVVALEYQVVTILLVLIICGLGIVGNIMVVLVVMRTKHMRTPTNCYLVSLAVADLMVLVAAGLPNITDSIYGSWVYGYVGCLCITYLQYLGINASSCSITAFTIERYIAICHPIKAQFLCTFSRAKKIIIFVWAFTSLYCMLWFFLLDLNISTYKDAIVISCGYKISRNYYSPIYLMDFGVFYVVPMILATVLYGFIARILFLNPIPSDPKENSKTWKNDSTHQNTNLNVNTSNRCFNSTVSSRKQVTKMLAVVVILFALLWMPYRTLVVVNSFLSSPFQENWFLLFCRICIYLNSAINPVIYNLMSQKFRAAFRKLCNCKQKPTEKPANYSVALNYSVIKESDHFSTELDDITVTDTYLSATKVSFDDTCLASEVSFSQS
How it was run: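 Human TRHR in HEK293 cells; inhibition of the intracellular calcium rise triggered by 1 nM TRH was followed by fluorescence over 3 min. Compounds were run at 15 concentrations, three replicates each.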

[17] = molecular target: Thyrotropin-releasing hormone receptor (Homo sapiens) (UniProt P34981); test: qHTS assay to identify small molecule agonists of the thyrotropin-releasing hormone receptor (TRHR) signaling pathway (AID 1346891; calls by dose curve;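 further: HEK293 cells expressing TRHR with calcium dye readout; series mostly up to about 58 µM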)
How it was run: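 HEK293/TRHR cells, 1500 per well, 18 h 37 °C; Ca dye 2 h 37 °C; pin-tool compound addition (agonist mode); kinetic fluorescence 3 min, 1 s reads; 15 concentrations, triplicate.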

Measured: Potency

N#C/C=C/c1ccccc1
inactive: [1] | [2] | [3] | [4] | [5] | [6] | [7] | [8] | [9] | [10] | [11] | [12] | [13] | [14]

CC(C)Oc1cccc(NC(=O)c2ccccc2C(F)(F)F)c1
inactive: [1] | [6] | [16] | [17] | [8] | [9] | [11] | [14]
active: [15] 1.22 µM | [10] 45.8 µM | [13] 19.3 µM

N#Cc1ccccc1N
inactive: [1] | [3] | [4] | [5] | [6] | [7] | [16] | [17] | [8] | [9] | [10] | [12] | [13] | [14]

[Hg+2].[I-].[I-]
active: [1] 61.1 µM | [3] 6.11 µM | [4] 5.45 µM | [5] 49 µM | [6] 54.9 µM | [8] 48.6 µM | [10] 21.7 µM | [12] 61.1 µM | [13] 2.43 µM
inactive: [9] | [11] | [14]

CCOC(=O)OC1=C(c2cc(C)ccc2C)C(=O)NC12CCC(OC)CC2 (stereo not drawn)
inactive: [1] | [3] | [4] | [6] | [7] | [16] | [17] | [8] | [9] | [10] | [11] | [12] | [14]

CC(=O)[O-].[Tl+]
inactive: [1] | [3] | [4] | [5] | [6] | [7] | [11] | [12]
active: [8] 27.5 µM | [10] 43.5 µM

Cc1cc(C)c(C2=C(OC(=O)CC(C)(C)C)C3(CCCC3)OC2=O)c(C)c1
inactive: [1] | [3] | [4] | [5] | [6] | [7] | [8] | [9] | [10] | [11] | [12] | [13] | [14]

CC1(c2ccc(Oc3ccccc3)cc2)OC(=O)N(Nc2ccccc2)C1=O (stereo not drawn)
active: [1] 30.8 µM | [8] 27.5 µM | [10] 6.9 µM | [12] 27.5 µM | [13] 21.8 µM
inactive: [15] | [6] | [7] | [16] | [17] | [14]
